PNC assembly inh: inhibitors of perinucleolar compartment assembly | PC3M PTB-GFP, PNC prevalence imaging, 16 h; active compounds read low | activity change (PNC), negative = inhibition, % at 10 µM | 3.1% of 140,000 active;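 active = readout at or below -70, meaning at least 70% loss of cells showing the perinucleolar compartment, a nuclear body marking cancer cells; inconclusive = readout between -30 and a set limit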;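 also: plate controls were DMSO wells for no effect and camptothecin positive control wells for full effect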
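PC3M cells stably expressing PTB-GFP, 750–1000 cells/well, treated 16 h at 37 °C with compound (23 nl of library stock), in duplicate. After paraformaldehyde fixation and Hoechst stain, imaged at 20x; PNC prevalence scored by image analysis.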
HPGD block: blocks human HPGD enzyme activity. 4.3% of 150,000 active. Potency, µM, inactives show top-dose activity change, negative = inhibition, most hits filed as inhibitors. purified HPGD, NADH fluorescence kinetic, PGE2 substrate. AID 894; also: potency is read from the fitted curve at half-maximal effect; % is scaled to controls: 0 for no effect and ±100 for the full control effect
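NADH formation kinetics: reaction with 30 uM PGE2 and 1 mM NAD+ (final), 20 nM enzyme, Tris-HCl pH 8 with Tween 20, after 15 min compound preincubation at room temperature. Fluorescence change, last versus first of five reads.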
ALDH1A1 inh: ALDH1A1 (human) enzyme inhibition | Purified ALDH1A1, NADH fluorescence, propionaldehyde substrate | AID 1030 | P00352 | Potency, µM (highest dose often 75.3 µM), for inactives: at the top dose activity, negative = inhibition, usual class: inhibitors | 7.3% of 220,000 active;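 also: potency is read from the fitted curve at half-maximal effect; plate controls were no enzyme wells and a reference inhibitor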
Target sequence (P00352 whole entry, looked up): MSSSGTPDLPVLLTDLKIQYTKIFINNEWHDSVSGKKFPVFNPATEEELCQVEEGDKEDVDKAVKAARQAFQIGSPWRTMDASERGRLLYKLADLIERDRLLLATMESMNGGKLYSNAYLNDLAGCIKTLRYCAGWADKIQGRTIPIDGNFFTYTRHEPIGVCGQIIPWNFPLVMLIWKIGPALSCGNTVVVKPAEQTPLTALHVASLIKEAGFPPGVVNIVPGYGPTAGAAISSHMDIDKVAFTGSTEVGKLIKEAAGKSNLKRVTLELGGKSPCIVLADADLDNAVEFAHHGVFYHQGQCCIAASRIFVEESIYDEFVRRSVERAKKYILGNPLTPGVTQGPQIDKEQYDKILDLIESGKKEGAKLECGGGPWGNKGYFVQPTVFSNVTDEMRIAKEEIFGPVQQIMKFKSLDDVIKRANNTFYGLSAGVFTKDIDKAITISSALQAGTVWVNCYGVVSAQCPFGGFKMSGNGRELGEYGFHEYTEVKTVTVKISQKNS
HPGD inh cf: confirmation of human HPGD inhibitors | shares compounds with HPGD block | recombinant HPGD, NADH fluorescence, PGE2 substrate | Potency, µM (series often up to 57.1 µM), for the others: at the highest dose activity change, negative = inhibition, actives largely listed as inhibitors | 90% of 90 active | AID 2429; calls by dose curve
Numbers without * were called inactive; [ ] = dose if it differs, or a comment. Sampled rows, rich in hits. Any-hit rate of the full collection: about 11%. Unless noted, calls follow the shape of the dose curve; as a rule, active = well fitted inhibition curve with a large enough effect (not every such curve was filed as active); inconclusive = small, poorly fitted or top-dose-only effect, or another doubt; inactive = no such curve, though single readings can be large or run the other way.

Screening COc1ccccc1Nc1nc(-c2cccs2)cs1 returned PNC assembly inh -22.6, HPGD block -28.8% and ALDH1A1 inh 3.98µM*.
Screening CCCCNN returned HPGD block 1.6% and ALDH1A1 inh 3.3%[13.5 µM].
Screening CCc1n[nH]c(=S)n1/N=C/c1ccc(N(C)c2ccccc2)cc1 returned ALDH1A1 inh -4.6%.
`CCOC(=O)Cc1csc(NC(=S)NC(=O)c2ccc(C)cc2)n1` gave PNC assembly inh -3.7 and ALDH1A1 inh 39.8µM*.
For O=C(NC1CCCCCC1)c1ccccc1-c1ccccc1 the results were PNC assembly inh -6.0, HPGD block -15.7% and ALDH1A1 inh -7.4%.
CCN(CCn1cccn1)Cc1c(C(=O)N2CCCCCCC2)nc2ccc(Cl)cn12 was read as ALDH1A1 inh 3.8%.
CCCCN(CCCC)C(=S)NC(=O)c1ccccc1Cl was read as PNC assembly inh -23.9, HPGD block -4.1% and ALDH1A1 inh 3.9%.
`Cc1cc(C)nc(N2N=C(C(C)(C)C)CC2=O)n1` gave PNC assembly inh 18.2, HPGD block -4.0% and ALDH1A1 inh 6.31µM*.
Screening COc1ccc(OCC(=O)N2N=C(C)CC2(O)C(F)(F)F)cc1 (configuration not stated) returned ALDH1A1 inh 0.3%.
`CC(C)OP(=O)(OC(C)C)C(C)NC(=O)Cc1ccccc1` (configuration not stated) gave ALDH1A1 inh 8.5%.
`Cc1sc(NC(=O)CSc2nnc(CCNC(=O)c3cccs3)n2C)nc1-c1ccccc1` gave PNC assembly inh 22.4, HPGD block -2.4% and ALDH1A1 inh 10.7%.
COc1cc([N+](=O)[O-])ccc1NC(=O)Cc1ccccc1 was read as ALDH1A1 inh -2.7%.
Screening Cc1ccc(C)c(Cn2nnc3c(=O)[nH]c(C(=O)NCc4ccco4)nc32)c1 returned PNC assembly inh 30.8, HPGD block 0.562µM*, ALDH1A1 inh -14.2% and HPGD inh cf 0.316µM*.
`COc1ccc(-n2c(CN3CCC(C(N)=O)CC3)nc3ccc([N+](=O)[O-])cc3c2=O)c(OC)c1` gave ALDH1A1 inh 9.46µM*.
For CCOC(=O)c1c(-c2ccc(OCC)cc2)csc1NC(=O)CCN1C(=O)c2ccccc2C1=O the results were PNC assembly inh 93.4, HPGD block -16.2% and ALDH1A1 inh -14.3%.
Screening CCCn1c(-c2ccc(F)cc2)nc2c(NCCCN(C)C)nc(C)nc21 returned HPGD block -27.1% and ALDH1A1 inh inconclusive.
CC(C)C(OC(=O)c1ccco1)C(=O)NCc1ccccc1 (configuration not stated) was read as PNC assembly inh inconclusive, HPGD block 12.6µM* and ALDH1A1 inh -0.3%.
For c1ccc(N2CCN(CCCOc3ccc4c(c3)OCO4)CC2)cc1 the results were HPGD block -4.9% and ALDH1A1 inh 1.1%.
`CC1=CC(c2ccc(Cl)cc2)n2nc(NS(=O)(=O)c3ccc(C)cc3)nc2N1` (configuration not stated) gave PNC assembly inh 32.8, HPGD block inconclusive and ALDH1A1 inh inconclusive.
Screening Cc1ccc(NS(=O)(=O)c2cc(C(=O)N3CCc4ccccc4C3)ccc2Cl)cc1 returned PNC assembly inh -5.8, HPGD block -21.3%, ALDH1A1 inh 6.4% and HPGD inh cf -36.3%.
Screening Cn1cc(-c2nc3cnc(N4CCOCC4)nc3n(CCC#N)c2=O)c2ccccc21 returned ALDH1A1 inh 13.9%.
For CCCS(=O)(=O)c1nc(S(=O)(=O)c2ccc(C)cc2)c(N2CCCC2)s1 the results were PNC assembly inh inconclusive, HPGD block -16.6% and ALDH1A1 inh 7.94µM*.
Screening O=C(NCC1OCCc2ccccc21)c1ccc(NC(=O)c2cccc(Br)c2)cc1 (configuration not stated) returned PNC assembly inh 32.8 and ALDH1A1 inh 5.4%.
CCOc1cc(CNc2ccc(S(N)(=O)=O)cc2)cc(Cl)c1OC was read as PNC assembly inh inconclusive, HPGD block -3.0% and ALDH1A1 inh 5.8%.
For O=C(NNc1nc2cc3c(cc2s1)OCO3)c1cccc(F)c1 the results were PNC assembly inh 41.8, HPGD block -29.5% and ALDH1A1 inh inconclusive.
For Cc1ccc(NC(=O)CSc2nnc(-c3ccco3)c(-c3ccco3)n2)cc1 the results were PNC assembly inh 3.8, HPGD block 11.2µM* and ALDH1A1 inh 3.16µM*.
Cc1ccc(S(=O)(=O)N(C)c2ccc(C(=O)N3CCC(C(N)=O)CC3)cc2)cc1 was read as PNC assembly inh 13.2, HPGD block 28.2µM*, ALDH1A1 inh 0.8% and HPGD inh cf inconclusive.
`C/C(=N\NC(=O)CCc1ccc(S(=O)(=O)N2CCOCC2)cc1)c1ccc(Br)cc1` gave ALDH1A1 inh 9.6%.
`O=C(NC1CC1)C1=C[C@@H](C2CCCCC2)C[C@@H](OCCCCO)O1` gave ALDH1A1 inh -2.1%.
Screening CCSc1sccc1C1C(C#N)=C(N)N(c2cccnc2)C2=C1C(=O)CC(C)(C)C2 (configuration not stated) returned PNC assembly inh -5.5, HPGD block -10.0% and ALDH1A1 inh -6.0%.
For C=CCn1c(SCc2csc(C)n2)nc2sc3c(c2c1=O)CCCC3 the results were PNC assembly inh 30.2, HPGD block -14.3% and ALDH1A1 inh inconclusive.
For CCc1cccc(CC)c1NC(=S)NCCc1ccc(O)c(O)c1 the results were ALDH1A1 inh 22.4µM*.
Screening CCOC(=O)Cc1nnc(NC(=O)CSc2nncn2C)s1 returned PNC assembly inh -3.7, HPGD block -5.6% and ALDH1A1 inh 0.1%.
`Cn1cccc1C(=O)N1CCC[C@@]2(CCN(c3ncccn3)C2)C1` gave HPGD block -11.4% and ALDH1A1 inh -12.9%.
CCCCCCCCCCCCCCC[C@H](O)[C@H](N)CO was read as HPGD block -10.5% and ALDH1A1 inh 3.7%.
For Cc1ccccc1-c1cc2c(nn1)-c1ccccc1C2=O the results were PNC assembly inh 18.8, HPGD block inconclusive and ALDH1A1 inh 25.1µM*.
For COC(=O)CNC(=O)c1ccc(=O)oc1 the results were PNC assembly inh inconclusive, HPGD block -21.6% and ALDH1A1 inh -3.0%.
For COC(=O)c1ccc(NC(=O)CN2C(=O)CNC2=O)cc1 the results were PNC assembly inh -26.4, HPGD block -19.1% and ALDH1A1 inh 17.8µM*.
`O=C(Nc1ccccc1)N1CCCC2(CCN(C(=O)c3cnccn3)CC2)C1` gave HPGD block -5.3% and ALDH1A1 inh 8.9%.
